Bioassay records deposited in PubChem BioAssay by National Center for Advancing Translational Sciences (NCATS).
DT40 TDP1 CPT: qHTS for Inhibitors of human tyrosyl-DNA phosphodiesterase 1 (TDP1): qHTS in cells in presence of CPT | chicken DT40 Tdp1-/-;hTDP1 cells + 20 nM CPT, ATP luminescence, 48 h | Potency, µM (top dose mostly 46.2 µM), without a hit: at the highest dose activity change, negative = growth inhibition, most hits filed as inhibitors | actives 12% (n = 420,000) | AID 686979, 2013; further: on the % scale 0 is the no-effect control and ±100 the full control effect; nearly all actives have a fitted effect of over 55% in size
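Cell growth measured by CellTiter-Glo luminescence after a minimum 48 h, 37 C compound exposure with 20 nM CPT in Tdp1-knockout DT40 cells stably expressing hTDP1, seeded 400/well; qHTS titration format.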
TGFb inhibitor: qHTS for Inhibitors of TGF-b; HepG2 CAGA-GFP TGF-b/SMAD3 reporter, GFP fluorescence, 18 h; TGF-beta stimulated, 500 pg/mL final; Potency, µM (top dose mostly 46.1 µM), without a hit: at the top dose activity, negative = inhibition, most hits filed as inhibitors; actives 1.2% (n = 410,000); AID 588855, 2011; further: on the % scale 0 is the no-effect control and ±100 the full control effect; nearly all actives have a fitted effect of over 65% in size
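HEPG2 CAGA-GFP reporter cells (1000/well, DMEM with 1% FBS) received compounds, then recombinant TGF-beta at 500 pg/mL final for 18 hours at 37 degrees C. Per-cell GFP summed per well was normalised to unstimulated and stimulated DMSO controls before curve fitting.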
HT1080-NT tox: qHTS for induction of synthetic lethality in tumor cells producing 2HG: qHTS for the HT-1080-NT fibrosarcoma cell line; Potency, µM (titrated, usually from 46.1 µM), without a hit: at the top dose activity, negative = less viability, most hits filed as cytotoxic; HT-1080-NT fibrosarcoma viability, CellTiter-Glo ATP luminescence, 48 h; actives 1.6% (n = 360,000);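 further: NT is the 2HG producing partner of a matched IDH1 knockdown line; 0% = DMSO-treated cells and -100% = media-only wells without cells; nearly all actives have a fitted effect of over 55% in size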
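Compounds were tested in concentration-response format on HT-1080-NT cells for 48 hours at 37 degrees C. Cell viability came from CellTiter-Glo luminescence; curves were classified by r2, response magnitude and activity.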
HepG2 viability: qHTS for Inhibitors of TGF-b: Cytotox Counterscreen | actives 0.76% (n = 410,000) | Potency, µM (highest dose often 46.1 µM), for inactives: at the highest dose activity change, negative = cytotoxicity, actives largely listed as cytotoxic | HepG2 CAGA-GFP viability, ATP luminescence, 18 h
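HepG2 CAGA-GFP cells (1000/well, DMEM with 1% FBS) received compound, then TGF-beta at 500 pg/mL final, and were incubated 18 hours at 37 degrees C. Viability was read by CellTiter-Glo luminescence. Media-only wells were set as complete cell-killing and DMSO as no toxicity.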
DT40 TDP1 no CPT: qHTS for Inhibitors of human tyrosyl-DNA phosphodiesterase 1 (TDP1): qHTS in cells in absence of CPT. DT40 Tdp1-/- hTDP1 cells, no CPT, ATP luminescence, 48 h. actives 15% (n = 420,000). Potency, µM (doses to about 46.2 µM), inactives show at the top dose activity change, negative = growth inhibition, usual class: inhibitors; further: on the % scale 0 is the no-effect control and ±100 the full control effect; nearly all actives have a fitted effect of over 55% in size
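DT40 Tdp1-/-;hTDP1 cells, no CPT (DMSO vehicle only), 400 cells/well; compounds pin-transferred; ≥48 hr, 37 °C; CellTiter-Glo 30 min RT dark, luminescence read.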
HT1080 IDH1KD tx: qHTS for induction of synthetic lethality in tumor cells producing 2HG: qHTS for the HT-1080-IDH1KD cell line. Potency, µM (top dose mostly 46.1 µM), without a hit: top-dose activity, negative = toxicity, hits mostly cytotoxic. HT-1080 IDH1 knockdown viability, ATP luminescence, 48 h. actives 2% (n = 360,000);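 further: 0% = DMSO wells and -100% = cell-free medium wells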
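Luminescent ATP read-out (CellTiter-Glo, 10 min at room temperature) after 48 h compound exposure at 37 °C gave viability of IDH1-knockdown HT-1080 cells. Activity was normalised to DMSO and cell-free wells, then fitted as concentration-response curves.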
Numbers without * were called inactive; ? = inconclusive; / = no result shown; [ ] = remark or other dose. Most compounds without a hit are left out; they make up all but 17% or so of the library. The call rests on the fitted dose curve; in most records, active means well fitted curve in the direction sought with a large enough effect; inconclusive means small, poorly fitted or top-dose-only effect, or another doubt; inactive means no such curve, though single readings can be large; an effect the other way counts as inactive or inconclusive. Potency means the concentration at half of the fitted maximal effect.

SMILES	DT40 TDP1 CPT	TGFb inhibitor	HT1080-NT tox	HepG2 viability	DT40 TDP1 no CPT	HT1080 IDH1KD tx
c1ccc(CCCN2CCN(c3ccccc3)CC2)cc1	13%	-1%	-1%	-19%	-7%	4%
COc1ccc(S(=O)(=O)N2CCOCC2)cc1NC(=O)Cc1coc2cc(C)c(C)cc12	-13%	-13%	-2%	-17%	-16%	0%
Cc1ccc(-n2nc(C(C)(C)C)cc2NC(=O)Nc2ccc(OCCN3CCOCC3)c3ccccc23)cc1	-112%	/	/	/	?	/
Cc1ccc(C(=O)c2cn(Cc3c(F)cccc3Cl)c3nc(C)ccc3c2=O)cc1	-8%	-2%	/	5%	?	/
C=CCN1C(c2ccccc2)=CS/C1=C(\C#N)c1nnc2n1CCCCC2	?	4%	5%	-22%	?	-5%
CCN(CC)c1ccc(NC(=O)CCc2nnc3ccc(N4CCCC4)nn23)c(C)c1	15µM*	1%	5%	-28%	23µM*	1%
COc1cccc(C(=O)NCC(c2ccc(N(C)C)cc2)N2CCCC2)c1OC (stereo not drawn)	12µM*	-2%	/	-15%	?	/
COc1cc(/C=C/C(=O)O)cc(OC)c1O	5%	14%	-6%	-24%	6%	-20%
CCC(C)Oc1nc2c(c(=O)n(C)c(=O)n2C)n1C (stereo not drawn)	-5%	-12%	5%	1%	-20%	4%
O=C1C2C3C=CC(C3)C2C(=O)N1/N=C/c1ccc(-c2ccccc2[N+](=O)[O-])o1 (stereo not drawn)	?	0%	-11%	-30%	-28%	-9%
CN(Cc1ccccc1C(F)(F)F)C(=O)C1CCC(=O)N(CC2CCCCC2)C1 (stereo not drawn)	-23%	?	3%	-21%	-13%	-2%
CC(C)CCN(C(=O)Nc1ccccc1)C(C)c1cccs1 (stereo not drawn)	21µM*	-5%	-18%	-27%	18µM*	?
Cc1ccc(NC(=O)C(=O)NCC(c2cccnc2)N2CCOCC2)cc1C (stereo not drawn)	-23%	-1%	/	-5%	?	/
CC1COC(Cn2c3ccccc3c3ccccc32)O1 (stereo not drawn)	?	23%	?	-3%	18µM*	?
Cc1c(-c2nc(N)nc(Nc3ccccc3F)n2)oc2ccccc12	?	-8%	-2%	-35%	18µM*	-2%
Cc1ccc(NC(=O)C2CCCC2)cc1Cl	15%	-5%	-7%	1%	-10%	-15%
O=[N+]([O-])c1ccc(O)c(N=Cc2sc3ccccc3c2O)c1	21µM*	-18%	-23%	-4%	12µM*	?
Cc1ccccc1Nc1nnc(-c2ccc(C)c(S(=O)(=O)N3CCOCC3)c2)c2ccccc12	?	6%	/	12%	16µM*	/
COc1ccccc1CNC(=O)c1cccc(S(=O)(=O)N2CCN(c3ccc(F)cc3)CC2)c1	?	?	-7%	-21%	12µM*	-12%
O=[N+]([O-])c1ccc(COc2ccc(CN3CCCC3)cc2)cc1	16µM*	8%	-1%	-22%	18µM*	-1%
O=S(=O)(/N=C(/Nc1ccc(Cl)cc1Cl)c1ccccc1)c1cccs1	-12%	-4%	12%	-7%	2%	18%
Nc1cccc(/C=C2\C=Cc3ccccc32)c1	?	11%	/	1%	?	/
Cc1cc2cc(CCNC(=O)c3cccs3)c(=O)[nH]c2cc1C	?	?	-2%	-46%	?	-15%
O=C(NCCSc1ccccc1)c1ccccc1	-8%	-2%	9%	-10%	-3%	13%
CN1C(=O)c2ccccc2Sc2ccc(NC(=O)c3ccccc3F)cc21	18µM*	-26%	/	-20%	15µM*	/
SMILES	DT40 TDP1 CPT	TGFb inhibitor	HT1080-NT tox	HepG2 viability	DT40 TDP1 no CPT	HT1080 IDH1KD tx
Cc1nc2cc(C(=O)N3c4ccccc4CC3C)ccc2s1 (stereo not drawn)	?	0%	12µM*	3%	16µM*	13µM*
CN(C)c1ccc(/C=C(\C#N)c2nc3ccccc3c(=O)[nH]2)cc1	-6%	47%	/	-9%	-10%	/
COc1cccc(N2CCN(C(=O)c3cnc4c(-c5ccccc5)c(C)nn4c3C)CC2)c1	15µM*	20%	/	2%	?	/
COc1ccc(CC(C)Nc2ccccc2F)cc1 (stereo not drawn)	-7%	-2%	0%	-1%	-24%	-2%
Cc1cc(-c2ccc(S(=O)(=O)Nc3ccc(Cl)cc3)cc2)on1	16µM*	-9%	/	-41%	18µM*	/
COc1ccc(NC(=S)NNC(=O)c2nnn(-c3ccccc3)c2C)cc1	-28%	-34%	0%	-31%	?	9%
Cc1ccccc1-c1cncnc1NCc1ccccc1	-7%	/	/	/	-20%	/
COc1cccc(CN(C)C(=O)c2cccc(S(=O)(=O)N3CCN(c4ccccc4)CC3)c2)c1OC	18µM*	?	-1%	-20%	8.2µM*	-10%
CC(=O)Nc1ccc(CN(C)CC2CCCN(CCc3cccc(C(F)(F)F)c3)C2)cc1 (stereo not drawn)	13µM*	1%	?	-83%	?	21µM*
Cc1ccc(NC(=O)c2ccc(Cl)c(N3C(=O)C=CC3=O)c2)cc1	1.2µM*	?	?	-100%	2.1µM*	?
COc1cccc(CNC(=O)c2ccc3nc(-c4ccc(F)cc4)c(-c4ccc(F)cc4)nc3c2)c1	21µM*	-1%	/	-17%	13µM*	/
O=C(N/N=C/c1ccc(O)c(O)c1)c1ccc(CSc2cccc3cccnc23)cc1	?	?	-21%	-42%	8.2µM*	-20%
Cc1cc(C)c(-n2c(C)cc(/C=C3/NC(=O)NC3=O)c2C)c(C)c1	?	2%	?	-23%	15µM*	?
Cc1cccc(C)c1NC(=O)CSc1nnc(CCCCCNC(=O)OC(C)(C)C)o1	15µM*	0%	-1%	-10%	13µM*	-2%
